# Screening results deposited in PubChem BioAssay by National Center for Advancing Translational Sciences (NCATS).
# Rab9 prom act: activators of Rab9 promoter | Huh7 Rab9 promoter-luciferase reporter, luminescence, 24 h | Potency, µM (series often up to 9.22 µM), usual class: activators | 320,000 compounds, 2.8% hits | AID 485297; note: nearly all actives have a fitted effect of over 60% in size
#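 Huh7 reporter line, Rab9 promoter upstream of luciferase. Compound exposure 24 h at 37 °C in reduced-serum medium with 10% FBS. Read-out: luminescence.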
# ELG1 genotoxic: induces genotoxicity in HEK293T cells with luciferase-tagged ELG1; 330,000 compounds, 1.3% hits; Potency, µM (highest dose often 46 µM), hits mostly activators; HEK293T ELG1-luciferase reporter, luminescence, 16 h; AID 504466; note: nearly all actives have a fitted effect of over 60% in size
#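 Step 1: seed 2,000 HEK293T ELG1-luciferase cells per well. Step 2: add compound or DMSO, incubate 16 hr at 37 °C. Step 3: ONE-Glo, 30 min at room temperature, read luminescence.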
# SMN2 splice enh: SMN2 splice variant enhancement; 210,000 compounds, 2.8% hits; HEK293 SMN2-luciferase splicing reporter, luminescence, 30-36 h; Potency, µM (series often up to 46.1 µM), hits mostly activators; note: nearly all actives have a fitted effect of over 55% in size
#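 HEK293 cells carry an SMN2 minigene-luciferase reporter in which exon 7 inclusion puts luciferase in frame. Cells were seeded at 2000 cells/well, attached for 10-12 hours, then exposed to compounds for 30-36 hours at 37C before ONE-Glo luminescence.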
# FLuc modulator: counter-screen for miR-21 project: firefly luciferase inhibitors or activators. P08659. purified FLuc, Km substrates, luminescence inhibition. Potency, µM (top dose mostly 57.5 µM), most hits filed as inhibitors. 360,000 compounds, 6.9% hits; note: nearly all actives have a fitted effect of over 55% in size
# Target sequence (P08659 whole entry, looked up): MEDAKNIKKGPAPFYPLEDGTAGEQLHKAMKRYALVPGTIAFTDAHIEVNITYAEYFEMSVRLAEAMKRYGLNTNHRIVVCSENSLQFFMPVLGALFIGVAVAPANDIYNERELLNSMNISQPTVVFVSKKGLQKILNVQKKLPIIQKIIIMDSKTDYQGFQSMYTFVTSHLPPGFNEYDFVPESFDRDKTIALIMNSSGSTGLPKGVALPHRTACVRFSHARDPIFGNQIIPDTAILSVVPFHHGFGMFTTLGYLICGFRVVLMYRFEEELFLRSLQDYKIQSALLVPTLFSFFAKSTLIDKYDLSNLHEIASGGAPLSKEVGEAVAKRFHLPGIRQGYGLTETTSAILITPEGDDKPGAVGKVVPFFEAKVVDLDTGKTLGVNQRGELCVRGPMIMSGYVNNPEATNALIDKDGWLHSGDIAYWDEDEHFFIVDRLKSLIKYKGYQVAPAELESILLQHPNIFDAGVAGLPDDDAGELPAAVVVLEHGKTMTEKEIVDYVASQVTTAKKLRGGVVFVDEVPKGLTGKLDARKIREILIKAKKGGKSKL
#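 Purified P. pyralis luciferase, 10 nM final, with Km-level 10 uM D-luciferin and 10 uM ATP in 50 mM Tris acetate pH 7.5, 10 mM Mg acetate, 0.01% Tween-20, 0.05% BSA; 6-point qHTS titration about 60 µM downward; luminescence read.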
# ELG1 repair inh: blocks ELG1-dependent DNA repair in HEK293T cells; AID 504467; 330,000 compounds, 2.3% hits; Potency, µM (highest dose often 46.1 µM), usual class: inhibitors; HEK293T ELG1-luciferase reporter, luminescence, 16 h; DNA damage induced by 5-fluorouridine; note: nearly all actives have a fitted effect of over 55% in size
#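 Reporter activity after DNA damage by 5-fluorouridine is monitored. Compound-treated cells incubate 16 hr at 37 °C, then ONE-Glo is added for 30 min before luminescence reading.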
# NPC1 promoter act: activates the NPC1 promoter; Huh7 NPC1 promoter luciferase reporter, 24 h; Potency, µM (highest dose often 9.22 µM), actives largely listed as activators; 320,000 compounds, 2.4% hits; AID 485313; note: nearly all actives have a fitted effect of over 60% in size
#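 NPC1 promoter–luciferase Huh7 cells; 24 h compound; luminescence.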
# Hits are given with their value; . = inactive; ? = inconclusive; / = no result given; [ ] = another dose, or the depositor's remark. Hits are enriched below; roughly 9.4% of the tested compounds scored in any of these assays. Calls come from the whole dose curve; as a rule, active = well fitted curve in the direction sought with a large enough effect; inconclusive = small, poorly fitted or top-dose-only effect, or another doubt; inactive = no such curve, though single readings can be large; an effect the other way counts as inactive or inconclusive.
SMILES,Rab9 prom act,ELG1 genotoxic,SMN2 splice enh,FLuc modulator,ELG1 repair inh,NPC1 promoter act
CCOc1ccc(-c2nc3ccc(-c4nc5ccc(N6CCN(C)CC6)cc5[nH]4)cc3[nH]2)cc1,/,/,4µM,/,/,/
Cc1cc(C=C2C(=O)NC(=O)NC2=O)c(C)n1-c1cccnc1,.,.,/,?,.,.
CC(=O)c1ccc2c(c1)C1C(Cl)C(Sc3ccccc3[N+](=O)[O-])CC1C(c1ccccc1)N2 (centres undefined),.,.,.,.,?,.
O=C(COc1ccccc1)N1CCN(CCN2C(=O)c3cccc4cccc(c34)C2=O)CC1,.,.,/,.,.,.
C=CC1CC=CCC1 (centres undefined),/,/,.,/,/,/
Cc1c(OC(=O)N(C)C)ccc2c1O/C(=C\c1ccco1)C2=O,4µM,.,/,0.48µM,?,?
Cc1ccc(S(=O)(=O)N(CC(=O)NCCSc2ccc(Cl)cc2)c2ccccc2C)cc1,/,/,.,.,/,/
CCCOC(=O)c1ccc(OC(=O)c2ccco2)cc1,.,.,.,?,.,.
CN(C)c1ccc(C(=O)c2ccc(N(C)C)cc2)cc1,.,23µM,.,13µM,?,.
COc1cc2cc(c1Cl)N(C)C(=O)C[C@H](OC(=O)C(C)C)[C@]1(C)O[C@@H]1[C@@H](C)[C@H]1C[C@](O)(NC(=O)O1)[C@@H](OC)/C=C\C=C(\C)C2,/,/,.[9.22 µM],/,/,/
Cc1ccccc1-n1c(O)c(/C=N/NC(=O)c2ccccc2O)c(=O)[nH]c1=S,.,.,/,11µM,?,.
O=c1[nH]cnc2[nH]cc(CN3CCCCC3)c12,/,/,.[9.22 µM],/,/,/
CCOC(=O)C1=Nc2ccccc2/C1=C\c1c(O)n(C)c(=O)n(C)c1=O,.,.,/,?,21µM,.
NCC(CC(=O)O)c1ccc(Cl)s1 (centres undefined),/,/,.,/,/,/
N=C(N)SCc1ccc(Cl)c2ccccc12 (tested in a mixture with another compound),/,/,.[9.22 µM],/,/,/
CNc1ccc2nc3ccccc3[n+](C)c2c1,.[1.84 µM],.,/,17µM,1.6µM,.
O[N+]1=CC=CCC1=S.On1ccccc1=S.[Zn],/,/,.,/,/,/
CCc1ccc(-c2nn(Cc3ccccc3)cc2C=O)cc1,1µM,?,14µM,6.7µM,?,2.5µM
C[n+]1c2ccccc2nc2ccc(NCCO)cc21,.[1.84 µM],.,/,19µM,8.2µM,.
COc1ccc(C2CC(c3c(O)n(CCc4ccccc4)c(=O)[nH]c3=O)=NN2)cc1OC (centres undefined),.,.,/,19µM,?,.
FC(F)(F)c1nc2ccc(SSc3ccc4nc(C(F)(F)F)[nH]c4c3)cc2[nH]1,/,/,.[9.22 µM],/,/,/
CC1(C)C[C@H]2C=C(C=O)[C@]3(C=O)C[C@]3(C)[C@H]2C1,.,.,.,.,5.8µM,.
CCSc1nnc(NC(=O)c2cccn(Cc3ccccc3Cl)c2=O)s1,/,/,/,.,/,/
O=[As](O)(O)c1ccc(Cc2ccc([As](=O)(O)O)cc2)cc1,/,/,.[9.22 µM],/,/,/
Cc1cccc(N=Nc2ccc(N(C)C)cc2)c1,1.3µM,4.6µM,/,0.67µM,?,0.63µM
SMILES,Rab9 prom act,ELG1 genotoxic,SMN2 splice enh,FLuc modulator,ELG1 repair inh,NPC1 promoter act
Nn1cnnc1,/,/,.,/,/,/
Cc1ccc(-n2sc3ccccc3c2=O)cc1,?,?,?,4.8µM,?,?
O=P(O)(O)c1ccccc1OCCOCCOCCOCCOc1ccccc1P(=O)(O)O,3.5µM,.,.,?,?,4µM
COC(=O)C1CN(C#N)N(c2ccc(Cl)cc2)C12c1ccccc1-c1ccccc12 (centres undefined),.,.,.,.,5.8µM,.
CCNc1cc(N2CCN(C)CC2)ccc1[N+](=O)[O-],.,.,.,.,.,.
CC1CCCC(=O)CCC/C=C/c2cc(O)cc(O)c2C(=O)O1 (centres undefined),/,/,.,/,/,/
Cc1ccc(-n2c(C)cc(/C=C3/C(=O)NC(=O)N(C)C3=O)c2C)cc1,.,.,.,0.6µM,.,.
CN1CC=C(/C=C/c2ccc(-c3ccccc3)cc2)CC1,?,?,/,4.3µM,?,3.2µM
COc1ccc(/C=C/C(=O)Nc2ccc(C)cc2)cc1,/,/,?,6.7µM,/,/
Cc1cc(/C=C2\C(=O)NC(=O)N(Cc3ccccc3Cl)C2=O)c(C)n1-c1ccc(C(=O)O)cc1,.,.,/,?,.,.
